Test results: PubChem BioAssay
Active and inactive are the calls of the source. Unless noted, no rule for the calls is given here.

What was measured:
[1] = A549 cell viability effects, profiling panel, calcein-AM fluorescence, 48 h, basal (AID 1162); settings: higher = more signal; also: test concentration not given here
[2] = adipocyte viability effects, profiling panel, cell-based, 3T3-L1 adipocytes, calcein-AM fluorescence, 48 h, basal (AID 1163); settings: 3T3-L1 adipocytes viability, higher = more signal; also: test concentration not given here
[3] = HepG2 cell viability effects, profiling panel, calcein-AM fluorescence, 48 h, basal (AID 1164); settings: higher = more signal; also: test concentration not given here
[4] = MM1S cell viability effects, profiling panel, calcein-AM fluorescence, 48 h, basal (AID 1165); settings: higher = more signal;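 also: viability of MM1S multiple myeloma cells under basal unstimulated conditions; test concentration not given here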
[5] = basal RPMI8226 viability, no added stimulus, profiling panel, cell-based, calcein-AM fluorescence, 48 h, PK04 Diversity Set (AID 1166); settings: RPMI8226 myeloma viability, higher = more signal;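 also: cells grown under basal conditions without added stimulus; test concentration not given here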
[6] = basal HepG2 mitochondrial membrane potential changes, profiling panel, cell-based, JC-1 fluorescence, 24 h, 100 nL compound (AID 1167); settings: higher = more signal; also: test concentration not given here
[7] = basal 3T3-L1 adipocyte mitochondrial potential changes, profiling panel, cell-based, JC-1 fluorescence, 3T3-L1 adipocytes, 24 h, 100 nL compound (AID 1168); settings: JC-1 mitochondrial fluorescence, higher = more signal, called active from +8 up or from −8 down; also: test concentration not given here
[8] = basal RPMI8226 mitochondrial membrane potential changes, profiling panel, cell-based, JC-1 fluorescence, 24 h, 100 nL compound (AID 1169); settings: RPMI8226 myeloma, JC-1 mitochondrial potential fluorescence, higher = more signal; also: test concentration not given here
[9] = basal MM1S mitochondrial membrane potential changes, profiling panel, cell-based, JC-1 fluorescence, 24 h, 100 nL compound (AID 1170); settings: higher = more signal; also: test concentration not given here
[10] = A549 lung cancer cell viability effects, profiling panel, resazurin fluorescence, 24 h, PK04 Diversity Set (AID 1171); settings: higher = more signal, called active from +8 up or from −8 down; also: test concentration not given here
[11] = HepG2 liver cancer cell viability effects, profiling panel, resazurin fluorescence, 24 h, PK04 Diversity Set (AID 1172); settings: higher = more signal; also: test concentration not given here
[12] = basal S. cerevisiae growth modulation, no modifier, primary screen, OD600, strain BY4716, 24 h, basal condition (AID 1173); settings: OD600, 24 h, higher = more signal, called active from +8 up or from −8 down
[13] = MM1S myeloma cell viability, profiling panel, resazurin fluorescence, basal, 24 h, PK04 Diversity Set (AID 1174); settings: higher = more signal, called active from +8 up or from −8 down;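 also: MM1S multiple myeloma cell line; test concentration not given here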
[14] = target: Dihydroorotate dehydrogenase (quinone), mitochondrial (Plasmodium falciparum (isolate 3D7)) (UniProt Q08210); assay: PfDHODH enzyme inhibitors, primary screen, biochemical, C-terminal His tag, absorbance 600 nm (AID 1175); settings: DCIP absorbance 600 nm, higher = more signal, called active from +8 up or from −8 down;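 also: recombinant parasite enzyme with a five histidine tag at its C terminus; test concentration not given here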
[15] = P. aeruginosa biofilm formation inhibitors, primary screen, strain PAO1, LB-PBS medium, absorbance 600 nm (AID 1176); also: test concentration not given here; settings: P. aeruginosa PAO1 growth/biofilm, A600, 12 h; higher = more signal
[16] = S. cerevisiae RM11-1a growth modifiers, primary screen, strain RM11-1a, OD600, basal, 24 h (AID 1177); settings: OD600, 24 h, higher = more signal, called active from +8 up or from −8 down;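 also: cultures grown under basal conditions with no added stressor; test concentration not given here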
[17] = E. coli acrAB mutant growth effects, primary screen, E. coli filamentation inducers, strain DRC39, OD650, 24 h (AID 1178); settings: higher = more signal, called active from +8 up or from −8 down;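 also: growth measured as culture turbidity by optical density at 650 nm; test concentration not given here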
[18] = E. coli acrAB mutant growth effects, primary screen, E. coli filamentation inducers, strain DRC39, OD650, 48 h (AID 1179);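 also: screen aims at cell division blockers that make cells filament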; settings: E. coli DRC39 delta-acrAB growth, higher = more signal, called active from +8 up or from −8 down
[19] = RPMI8226 myeloma cell viability, profiling panel, resazurin fluorescence, basal, 24 h, PK04 Diversity Set (AID 1180); settings: higher = more signal;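 also: RPMI8826 multiple myeloma cell line at 5000 cells per well; test concentration not given here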
[20] = target: E3 ubiquitin-protein ligase XIAP (Homo sapiens) (UniProt P98170); assay: XIAP binders, primary screen, biophysical, small-molecule microarray, fluorescence 635 nm (AID 1181); settings: small-molecule microarray binding, higher = more signal;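 also: score merges 667 nm emission and signal to noise over triplicate slides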
Chain of E3 ubiquitin-protein ligase XIAP (Homo sapiens) (P98170 whole entry, looked up): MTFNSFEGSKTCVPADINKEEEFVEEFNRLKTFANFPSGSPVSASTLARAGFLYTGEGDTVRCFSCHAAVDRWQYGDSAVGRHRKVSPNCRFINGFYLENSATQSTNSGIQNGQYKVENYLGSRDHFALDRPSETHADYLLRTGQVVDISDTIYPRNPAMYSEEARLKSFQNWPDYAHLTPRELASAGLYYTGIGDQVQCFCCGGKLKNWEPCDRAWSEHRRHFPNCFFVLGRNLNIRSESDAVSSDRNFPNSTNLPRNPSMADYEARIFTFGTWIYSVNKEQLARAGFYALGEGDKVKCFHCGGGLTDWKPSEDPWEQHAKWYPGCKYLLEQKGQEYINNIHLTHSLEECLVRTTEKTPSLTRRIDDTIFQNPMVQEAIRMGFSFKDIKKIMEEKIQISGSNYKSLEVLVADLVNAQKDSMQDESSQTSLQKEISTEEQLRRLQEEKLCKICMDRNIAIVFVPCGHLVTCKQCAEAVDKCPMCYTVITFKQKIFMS

Chain of Dihydroorotate dehydrogenase (quinone), mitochondrial (Plasmodium falciparum (isolate 3D7)) (Q08210 whole entry, looked up): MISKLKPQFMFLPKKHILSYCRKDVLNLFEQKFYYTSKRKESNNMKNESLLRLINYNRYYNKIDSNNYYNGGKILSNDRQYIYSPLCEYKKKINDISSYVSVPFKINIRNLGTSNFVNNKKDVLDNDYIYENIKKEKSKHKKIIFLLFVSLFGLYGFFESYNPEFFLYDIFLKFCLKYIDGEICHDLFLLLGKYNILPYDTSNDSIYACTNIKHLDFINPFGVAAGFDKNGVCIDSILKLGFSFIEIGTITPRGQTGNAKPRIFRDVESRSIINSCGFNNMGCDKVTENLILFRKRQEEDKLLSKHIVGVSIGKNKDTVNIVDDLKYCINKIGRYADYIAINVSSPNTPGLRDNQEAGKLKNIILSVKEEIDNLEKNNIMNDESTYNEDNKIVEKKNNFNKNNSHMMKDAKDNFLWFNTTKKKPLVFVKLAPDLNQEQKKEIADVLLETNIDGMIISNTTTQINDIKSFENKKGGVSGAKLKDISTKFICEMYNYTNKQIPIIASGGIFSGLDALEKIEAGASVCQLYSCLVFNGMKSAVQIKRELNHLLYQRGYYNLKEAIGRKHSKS

Row | Structure (SMILES) | z-score [1] | z-score [2] | z-score [3] | z-score [4] | z-score [5] | z-score [6] | z-score [7] | z-score [8] | z-score [9] | z-score [10] | z-score [11] | z-score [12] | z-score [13] | composite z-score [14] | z-score [15] | z-score [16] | z-score [17] | z-score [18] | z-score [19] | composite z-score [20]
1 | O[C@@H](Cc1ccccc1)[C@@H](/C=C/c1ccccc1)NCc1ccccc1Br | 0.0965 | -0.766 | -0.0276 | -1.3 | -0.771 | 0.313 | 0.19 (inactive) | -0.228 | -1.8 | -0.396 (inactive) | 0.13 | -6.87 (inactive) | 0.119 (inactive) | -1.05 (inactive) | -0.107 (inactive) | -0.955 (inactive) | 0.429 (inactive) | -0.21 (inactive) | 0.115 | -0.214
2 | COC(=O)[C@@]1(Cc2ccc(OC)cc2)[C@H]2c3cc(C(=O)N4CCCC4)n(CCc4ccccn4)c3C[C@H]2CN1C(=O)c1ccccc1 | -0.991 | 1.13 | -0.946 | 0.0275 | -1.7 | 1.1 | -1.59 (inactive) | -0.161 | 0.00382 | -0.201 (inactive) | -0.608 | 1.17 (inactive) | -1.55 (inactive) | -0.362 (inactive) | 1.5 (inactive) | 0.664 (inactive) | -0.784 (inactive) | -0.912 (inactive) | -2.73 | 0.0976
3 | CCCNC(=O)[C@@]1(C)c2ccccc2C(=O)N(C(C)C)[C@H]1c1ccc(CO)cc1 | -0.23 | 0.793 | -0.13 | -0.634 | -0.025 | 0.977 | -0.0917 (inactive) | 0.0976 | -0.426 | 0.788 (inactive) | 0.241 | -0.619 (inactive) | 0.148 (inactive) | -0.44 (inactive) | 0.332 (inactive) | -0.531 (inactive) | -0.252 (inactive) | -0.516 (inactive) | 0.0567 | -0.0553
4 | COC(=O)[C@@]1(Cc2ccc(F)cc2)[C@H]2c3cc(C(=O)N4CCCC4)n(Cc4ccc(Cl)c(C(F)(F)F)c4)c3C[C@H]2CN1C(=O)c1ccccc1 | -0.463 | -0.286 | -0.452 | -0.604 | -2.4 | 1.09 | -1.33 (inactive) | -0.673 | -1.96 | -1.53 (inactive) | -1.03 | 1.55 (inactive) | -2.02 (inactive) | 0.0979 (inactive) | 0.84 (inactive) | 0.78 (inactive) | -0.178 (inactive) | 0.272 (inactive) | -3.32 | 0.553
5 | CN(C)CCCC[C@@H]1NC(=O)[C@@H]2C[C@H](C(=O)NCc3ccc(F)cc3)[C@H](c3cccc(OCCO)c3)N2C1=O | 0.514 | -0.0506 | 0.554 | 0.731 | 1.02 | 2.08 | 0.544 (inactive) | 0.46 | -0.749 | -0.158 (inactive) | -0.487 | -0.889 (inactive) | 0.0458 (inactive) | -0.366 (inactive) | 0.199 (inactive) | -0.889 (inactive) | 0.797 (inactive) | 0.83 (inactive) | 0.293 | 0.0808
6 | COCCOC(=O)N1C(=O)[C@@]2(c3cc(C#CC4=CCCCC4)ccc31)[C@H](C(=O)N1CCN(c3ncccn3)CC1)[C@H]1C(=O)O[C@H](c3ccccc3)[C@H](c3ccccc3)N1[C@@H]2c1ccc(OCCO)cc1 | -0.167 | 0.937 | -0.247 | -1.05 | -0.812 | -0.203 | 1.59 (inactive) | -0.606 | -0.822 | 0.532 (inactive) | 0.156 | 1.31 (inactive) | 0.162 (inactive) | -0.204 (inactive) | 3.13 (inactive) | 1.69 (inactive) | 0.208 (inactive) | -0.564 (inactive) | -0.147 | -0.0389
7 | CCOC(=O)C1=CC[C@@H](c2ccccc2)N(S(=O)(=O)c2ccc(C)cc2)[C@H]1c1ccc(C#N)cc1 | 0.423 | -0.574 | -0.178 | -0.306 | -0.973 | 0.51 | -1.12 (inactive) | 0.124 | -0.725 | 1.39 (inactive) | 0.162 | 1.5 (inactive) | -0.116 (inactive) | -0.0753 (inactive) | 0.381 (inactive) | -0.299 (inactive) | -0.604 (inactive) | -0.288 (inactive) | -1.4 | 0.0123
8 | COC(=O)[C@@]1(Cc2ccc(OC)cc2)[C@H]2c3cc(C(=O)N4CCCC4)n(C[C@H](O)CO)c3C[C@H]2CN1C(=O)c1ccccc1 | -0.892 | -0.113 | 0.255 | -1.05 | 0.197 | 1.76 | 0.585 (inactive) | 0.933 | -1.03 | 0.336 (inactive) | -0.0006 | 1.92 (inactive) | -0.579 (inactive) | -0.475 (inactive) | -0.306 (inactive) | 1.04 (inactive) | 0.305 (inactive) | 0.644 (inactive) | -0.595 | -0.0251
9 | C=C(C(=O)CC[C@H](OC(=O)c1cccnc1)c1ccccc1OCCO)C(C)C | 0.219 | -0.602 | -0.967 | -2.21 | -1.69 | -1.45 | 0.31 (inactive) | -0.742 | -0.477 | 0.626 (inactive) | 0.3 | -0.993 (inactive) | -1.5 (inactive) | -0.429 (inactive) | 0.686 (inactive) | -0.237 (inactive) | 0.283 (inactive) | 0.237 (inactive) | -2.14 | -0.0994
